According to PubChem BioAssay (NCI):
Compounds without any hit were thinned out: in the full panel of roughly 83,000, 20% have a hit.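 Single-dose data. Exposure time 48 hours. Values below 10 considered active.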 A number with no mark means an inactive call. The source made the active and inactive calls.

How the values were obtained:
Test in all cases: NCI-60 one-dose screen, 48 h (100 = growth as untreated, 0 = no growth, -100 = all killed)
Settings in all cases: 10 µM unless noted
RPMI-8226 leukemia = system: RPMI-8226 leukemia
OVCAR-8 ovarian = system: OVCAR-8 ovarian
OVCAR-5 ovarian = system: OVCAR-5 ovarian
SK-OV-3 ovarian = system: SK-OV-3 ovarian
IGROV1 ovarian = system: IGROV1 ovarian
OVCAR-3 ovarian = system: OVCAR-3 ovarian
HS 578T breast = system: HS 578T breast
NCI/ADR-RES ovarian = system: NCI/ADR-RES ovarian
T-47D breast = system: T-47D breast
BT-549 breast = system: BT-549 breast
MDA-MB-435 melanoma = system: MDA-MB-435 melanoma
SW-620 colon = system: SW-620 colon
MCF7 breast = system: MCF7 breast
HCT-116 colon = system: HCT-116 colon
HCC-2998 colon = system: HCC-2998 colon
KM12 colon = system: KM12 colon
OVCAR-4 ovarian = system: OVCAR-4 ovarian

Row | SMILES | growth (RPMI-8226 leukemia) | growth (OVCAR-8 ovarian) | growth (OVCAR-5 ovarian) | growth (SK-OV-3 ovarian) | growth (IGROV1 ovarian) | growth (OVCAR-3 ovarian) | growth (HS 578T breast) | growth (NCI/ADR-RES ovarian) | growth (T-47D breast) | growth (BT-549 breast) | growth (MDA-MB-435 melanoma) | growth (SW-620 colon) | growth (MCF7 breast) | growth (HCT-116 colon) | growth (HCC-2998 colon) | growth (KM12 colon) | growth (OVCAR-4 ovarian)
1 | Brc1c[n+](Cc2ccc3ccccc3c2)cn1Cc1ccc2ccccc2c1 | -46.3% (active) | 8.2% (active) | 46.8% | 34.9% | -51% (active) | -4.19% (active) | -7.66% (active) | 97.5% | 6.91% (active) | -12.1% (active) | -32.1% (active) | 37.7% | 14.3% | 17% | -28.5% (active) | -73.5% (active) | 
2 | COc1ccc(-c2cc(-c3cc(OC)c(OC)c(OC)c3)nc(N3CCOCC3)c2C#N)cc1 | 63.7% | 78.9% | 78.4% | 98.2% |  | 82.9% | 67.5% | 29.9% | 46.7% | 128% | 74.5% | 67.3% | 74.4% | 72.1% | 35% | 71.9% | 85.8%
3 | Cc1nc2ccccc2c(/C=C/c2ccccc2)c1C(=O)/C=C/c1ccc(C(F)(F)F)cc1 | -29.1% (active) | 10.3% | -34.6% (active) | 7.69% (active) |  | -86.5% (active) | -10.9% (active) |  | -14.6% (active) | -25.6% (active) | -82.6% (active) | -32.9% (active) | -9.44% (active) | -64.5% (active) | -70.5% (active) | -58.9% (active) | -42.8% (active)
4 | COc1cc(C(=O)/C=C/c2ccc(OCCCCCC[P+](c3ccccc3)(c3ccccc3)c3ccccc3)cc2)cc(OC)c1OC | 0.339% (active) | -45.5% (active) | -13% (active) | -35.9% (active) |  | -48% (active) | -6.89% (active) | 74.4% | -21.5% (active) | -47.6% (active) | -58.9% (active) | -80.4% (active) | -68.1% (active) | -77.3% (active) |  | -86.8% (active) | 10.1%
5 | NC1=C(c2nn[nH]n2)C(c2ccccc2Cl)c2ccc3ccccc3c2O1 (stereo unspecified) | 71.7% | 86% | 109% | 86.2% |  | 69.6% | 80.3% | 55.9% | 69.3% | 93.1% | -10.3% (active) | 48.8% | 41.3% | 63.1% | 98.6% | 60.4% | 81.5%
6 | C#C[C@]1(O)CC[C@H]2[C@@H]3CC=C4c5sc(Nc6ccccc6)nc5CC[C@]4(C)[C@H]3CC[C@@]21C | -32.1% (active) | 33.8% | 52% | -35.3% (active) | 46.7% |  | -19.9% (active) | 38.2% | 28.6% | 19.9% | 34.4% | 3.04% (active) | 8.14% (active) | -33.3% (active) | 45.3% | 13.1% | 51.6%
7 | c1cc(-c2nnc(SSc3ncnc4nc[nH]c34)o2)ccn1 | 16.1% | 20.4% | 39.7% | 32.8% |  | 31.1% | 66% | 27.3% | 42.3% | 51.7% | 16% | 34.6% | 23% | 16.6% | 10.3% | 45.8% | 63.3%
8 | Cc1ccc(C2CC(c3ccc(Nc4ccnc5cc(Cl)ccc45)cc3)=NN2C=O)cc1 (stereo unspecified) | 19.8% | 59.8% | 94.8% | 84.8% | 48.2% |  | 61.8% | 42.3% | 38.3% |  | 16.3% | 68% | 35.2% | 57.6% | 53.2% | 50.2% | 38.7%
9 | O=S(=O)(NCCCNc1cc(-c2c(-c3cccc(O)c3)nc3sccn23)ccn1)c1cccc2ccccc12 | 8.85% (active) | 19% | 102% | 58.2% | 30.6% |  | 22.7% | 77% | 8.57% (active) | 25.5% | 35.6% | 47.1% | 35.4% | 33.1% | 59.2% | 34.8% | 36.4%
10 | COc1cc(CNS(=O)(=O)c2ccc(C)cc2)ccc1OCc1cn(-c2ccccc2)nn1 | 67.9% | 93.2% | 97.9% | 97.6% | 83.7% | 85% | 86.1% | 81.3% | 66.5% | 88.1% | 99.9% | 98.9% | 92.7% | 85.1% | 117% | 99.4% | 
11 | C=C1CC[C@H](C(C)C)[C@@H]2[C@H]1[C@H]1CC(=C)[C@@H](O)CC[C@@](C)(O)[C@@H]2O1 | 93.3% | 99.4% | 79.5% | 109% | 107% | 101% | 92.4% | 85.9% | 97.1% | 99.2% | 96.8% | 96.7% | 97% | 86.2% | 77.9% | 96.3% | 
12 | CN1CCN(c2ccc(-c3cnc4c(-c5csc6ccccc56)cnn4c3)cc2)CC1 | -16.7% (active) | -29% (active) | 7.38% (active) | 81.1% | 5.7% (active) |  | -28.4% (active) | -20.8% (active) | -7.17% (active) | -39.3% (active) | -46.1% (active) | -5.95% (active) | -22.5% (active) |  | 24.8% | -3.74% (active) | 11.9%
13 | c1ccc(-c2nc3nonc3nc2-c2ccccc2)cc1 | 71.9% | 72.8% | 82.3% | 74% | 60.8% |  | 64.3% | 74.4% | 61.6% | 56.2% | 43.1% | 82.3% | 60.9% | 62.5% | 95.4% | 74.4% | 22.7%
14 | C=C1CC[C@@]2(C#N)[C@H]3[C@H](CC[C@@H]2C)[C@@H](C)C[C@@H](CC(C)(C)C#N)[C@H]13 | 40.3% | 49.1% | 48.5% | 46.1% |  | 51% | 30.2% | 35.4% | 21.5% | 50.4% | 35.9% | 49.9% | 21.1% | 14.5% | 37.3% | 35.7% | 37.7%
15 | O=C(O)C(c1ccccc1)N1C(=O)CSC1=S (stereo unspecified) | 114% | 101% | 101% | 101% | 107% |  | 100% | 106% | 97.7% | 94.2% | 99.5% | 103% | 93.8% | 102% | 112% | 102% | 109%
16 | COc1ccc(/C=N/Nc2cc(=O)[nH]c3ccc(C)cc23)cc1 | 81.6% | 95.6% | 98% | 87.6% | 98.4% |  | 88.3% | 94.9% | 70.7% | 88.3% | 102% | 96.8% | 78.1% | 83.1% |  | 105% | 109%
